# Laboratory results as given in the supplement of paper PMC6555819.
# How the values were obtained:
# Experiment in all cases: PBM binding z-score (relative to random genomic background probes); higher = stronger binding; sequences stand for … in GC…GCGATTGACAGCGTAGAATGAAGG
# [1] = tested on: FXR:RXRa (NR concentration 270 nM, RXRa partner concentration 90 nM)
# Method in brief: (§1)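 Antibodies against each partner of ligand-free nuclear receptor dimers (one per run) detected binding on custom Agilent 4×180K protein-binding microarrays after 1 h incubation. The double-stranded probes had 34-nt variable regions carrying direct-repeat seeds, single-nucleotide variants, half-site ablations and random human genomic background sequences. Binding z-scores, from regression-normalized fluorescence, use the random background probes as reference.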
# [2] = tested on: LXRa:RXRa (NR concentration 270 nM, RXRa partner concentration 90 nM)
# Method in brief: as §1
# [3] = tested on: LXRa homodimer (NR concentration 270 nM)
# Method in brief: as §1
# [4] = tested on: LXRb:RXRa (NR concentration 270 nM, RXRa partner concentration 90 nM)
# Method in brief: as §1
# [5] = tested on: LXRb homodimer (NR concentration 270 nM)
# Method in brief: as §1
# [6] = tested on: PPARa:RXRa (NR concentration 270 nM, RXRa partner concentration 90 nM)
# Method in brief: as §1
# [7] = tested on: PPARg:RXRa (NR concentration 180 nM, RXRa partner concentration 90 nM)
# Method in brief: as §1
# [8] = tested on: PPARg:RXRa 270nM:90nM, anti-RXR (NR concentration 270 nM, RXRa partner concentration 90 nM)
# Method in brief: as §1
# [9] = tested on: PPARg:RXRa 30nM:10nM, anti-RXR (NR concentration 30 nM, RXRa partner concentration 10 nM)
# Method in brief: as §1
# [10] = tested on: PPARg:RXRa 90nM:30nM, anti-RXR (NR concentration 90 nM, RXRa partner concentration 30 nM)
# Method in brief: as §1
# [11] = tested on: PPARg:RXRa DBDmut IVT, anti-RXR (DBD mutation: RXRa K156A/R161A, NR concentration 270 nM, RXRa partner concentration 90 nM)
# Method in brief: as §1
# [12] = tested on: PPARg:RXRa IVT, anti-PPARg (NR concentration 270 nM, RXRa partner concentration 90 nM)
# Method in brief: as §1
# [13] = tested on: PPARg DBDmut:RXRa IVT, anti-PPARg (DBD mutation: PPARg1 K132A/R137A, NR concentration 270 nM, RXRa partner concentration 90 nM)
# Method in brief: as §1
# [14] = tested on: PPARg DBDmut IVT, anti-PPARg (DBD mutation: PPARg1 K132A/R137A, NR concentration 270 nM)
# Method in brief: as §1
# [15] = tested on: PPARg homodimer (NR concentration 180 nM)
# Method in brief: as §1
# [16] = tested on: PXR:RXRa (NR concentration 270 nM, RXRa partner concentration 90 nM)
# Method in brief: as §1
# [17] = tested on: PXR homodimer (NR concentration 270 nM)
# Method in brief: as §1
# [18] = tested on: RARa:RXR (NR concentration 270 nM, RXRa partner concentration 90 nM)
# Method in brief: as §1
# [19] = tested on: RARa homodimer (NR concentration 270 nM)
# Method in brief: as §1
# [20] = tested on: RARb:RXRa (NR concentration 270 nM, RXRa partner concentration 90 nM)
# Method in brief: as §1
Sequence,PBM binding z-score [1],PBM binding z-score [2],PBM binding z-score [3],PBM binding z-score [4],PBM binding z-score [5],PBM binding z-score [6],PBM binding z-score [7],PBM binding z-score [8],PBM binding z-score [9],PBM binding z-score [10],PBM binding z-score [11],PBM binding z-score [12],PBM binding z-score [13],PBM binding z-score [14],PBM binding z-score [15],PBM binding z-score [16],PBM binding z-score [17],PBM binding z-score [18],PBM binding z-score [19],PBM binding z-score [20]
ACAGACAGGTGATGAAGGTAACTTAGGCTATCAT,-0.131,-0.0415,-0.322,0.0367,-0.119,0.169,0.55,-0.195,-0.0102,-0.0594,0.373,0.171,0.414,0.165,0.0231,-0.0368,-0.316,0.217,0.132,0.163
CCAGACAGGTGAGAAGGTAACTCCGCCTCGATTA,-0.167,-0.237,0.189,-0.163,-0.188,0.436,0.351,0.504,-0.516,0.193,1.06,0.448,-0.414,-1.08,0.567,-0.515,-0.154,0.0222,0.152,0.539
TTACCCAGGTGAAGGTCGTTGATCCCTCTGTAGA,1.67,1.53,-0.000155,1.21,-0.632,1.77,0.932,1.73,0.687,1.04,1.24,2.58,-0.304,-0.0545,0.499,1.12,0.0205,1.6,-1.08,1.23
ATAGAAAGGTCGTGAGGTGAGTATACAGAAAGGC,4.9,3.76,0.49,3.4,0.703,4.86,4.33,4.37,2.46,3.57,0.952,2.43,1.91,1.19,2,3.19,0.712,4.26,1.11,3.97
ATCTCTATGTAAAAGTTCAGTGAATCCCGAGGAT,0.48,1.17,1.3,0.915,0.829,2.49,3.27,4.6,3.31,4.95,-0.373,1.21,1.18,0.786,1.41,1.78,1.21,1.08,0.424,2.23
TCGAGGAGGTTAGGGGCATTCAGAATGGCGTCGA,1.12,0.91,-0.0426,1.71,0.134,1.94,0.354,1.08,1.19,1.09,1.17,0.304,-0.348,-0.472,1.01,1.03,0.679,0.889,0.232,1.62
CGAACTAGGCCAAGGACAGTGAATCTCCGCACGC,-0.241,-0.713,-0.191,-0.883,-0.975,1.04,1.69,1.53,-0.0892,0.672,6.24,4.83,0.31,-0.452,-0.431,-0.557,-0.632,-0.45,-0.416,0.81
GCAGACGGGTGAAACGCAGGTAACTCAGGGTGGC,-0.349,-0.337,-0.751,-0.502,-1.12,0.266,0.241,-0.502,-0.732,-0.536,-0.241,-0.0586,-1.33,-0.958,-0.685,-0.244,-0.933,0.253,-0.996,0.14
TGAATGAGGTTAATGATCAGGGAACGTGGCGTCG,1.4,1.33,-0.115,0.692,0.285,2.39,1.58,1.84,0.601,1.17,2.04,1.98,1.1,0.18,0.483,0.561,0.0582,0.918,0.17,1.52
CCTTACGCGTCAAGGTTATAGCACGGGTGGTACG,0.452,0.749,0.096,0.771,0.153,1.14,0.691,-0.0885,-0.308,0.0411,0.185,-0.0236,-0.542,-0.798,0.726,0.65,0.0877,1.02,0.124,0.97
ATCGTAAGGTCGAGGTGAGTATAGAGAAAGGGAA,2.64,1.91,0.0142,1.68,0.624,3.02,1.53,1.72,0.505,1.27,-0.153,1.72,1.12,1.14,1.07,1.68,0.189,2.17,0.395,3.22
AGAACGAGGGCACGCTCAGTTGATAGCAGAGTAG,0.582,0.413,-0.836,0.0167,-0.804,2.06,2.08,1.64,0.279,0.796,3.98,4.09,0.654,0.271,0.0615,0.642,0.028,0.591,-0.377,2.64
ATATCTAGGTAAAGTTCAGTGAAAGATCGATAGA,1.18,1.84,1.43,1.36,0.639,3.42,5.08,5.21,2.95,4.9,6.18,5.91,1.87,1.59,1.46,1.95,1.41,1.52,1.3,2.74
CCGACTGGGGCAATGTTACCATAACGCACAGCCA,-0.585,-0.725,-0.195,-0.162,-1.01,0.11,1.21,0.645,-0.14,0.223,3.67,2.99,-0.638,-0.759,0.142,-0.771,-0.41,-0.456,0.0364,0.351
